Data from ChEMBL document CHEMBL3988442, “University of Dundee, Small-Polar-MMV Screening Library” (2021).
For some of these results: Results with a measured potency or affinity are listed apart.

Columns and labels:
Set-up in all cases: scale not given: direction of the effect not stated beside the values
[1] = molecular target: Protein translocase subunit SecA (Escherichia coli (strain K12)) (UniProt P10408); experiment: Assay to Identify E. coli SecA ATPase Inhibitors; assay type: functional; details: 30 µM
[2] = molecular target: T1, Ubiquitin-activating enzyme e1, putative (Leishmania donovani (strain BPK282A1)) (UniProt E9BSI1); experiment: Leishmania donovani Ubiquitin Activating Enzyme (LdE1); assay type: functional; details: 30 µM
T1 sequence (whole entry): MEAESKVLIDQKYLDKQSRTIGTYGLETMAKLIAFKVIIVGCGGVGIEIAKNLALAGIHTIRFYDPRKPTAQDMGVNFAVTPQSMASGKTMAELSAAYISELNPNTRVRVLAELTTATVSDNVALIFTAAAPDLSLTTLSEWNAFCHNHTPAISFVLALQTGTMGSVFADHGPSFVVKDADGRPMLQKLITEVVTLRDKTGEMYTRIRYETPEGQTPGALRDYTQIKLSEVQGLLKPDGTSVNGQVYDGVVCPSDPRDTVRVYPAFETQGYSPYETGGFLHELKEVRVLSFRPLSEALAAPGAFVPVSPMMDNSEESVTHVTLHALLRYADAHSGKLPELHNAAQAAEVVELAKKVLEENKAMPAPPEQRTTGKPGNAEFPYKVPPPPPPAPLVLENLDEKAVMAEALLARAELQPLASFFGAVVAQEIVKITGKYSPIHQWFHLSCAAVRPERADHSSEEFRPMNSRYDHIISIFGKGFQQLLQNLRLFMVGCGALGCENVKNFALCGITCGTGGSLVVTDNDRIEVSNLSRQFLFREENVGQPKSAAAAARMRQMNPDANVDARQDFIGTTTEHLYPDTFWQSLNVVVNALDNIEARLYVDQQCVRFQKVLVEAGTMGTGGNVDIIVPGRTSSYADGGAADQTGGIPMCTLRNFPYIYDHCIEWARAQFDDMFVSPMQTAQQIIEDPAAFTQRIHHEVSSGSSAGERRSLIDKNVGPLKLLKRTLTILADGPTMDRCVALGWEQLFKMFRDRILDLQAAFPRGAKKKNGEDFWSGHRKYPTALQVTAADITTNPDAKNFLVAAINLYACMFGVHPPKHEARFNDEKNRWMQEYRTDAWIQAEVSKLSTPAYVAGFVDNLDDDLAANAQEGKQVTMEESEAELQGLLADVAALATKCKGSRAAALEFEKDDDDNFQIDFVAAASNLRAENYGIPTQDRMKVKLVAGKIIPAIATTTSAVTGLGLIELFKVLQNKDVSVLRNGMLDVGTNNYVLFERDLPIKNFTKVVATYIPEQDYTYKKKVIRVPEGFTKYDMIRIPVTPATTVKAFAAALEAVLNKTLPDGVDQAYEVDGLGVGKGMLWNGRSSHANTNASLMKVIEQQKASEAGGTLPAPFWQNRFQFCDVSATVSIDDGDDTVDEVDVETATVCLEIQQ

[3] = molecular target: AMP-activated protein kinase, AMPK (Homo sapiens) (UniProt P54646+O43741+P54619+Q9UGJ0+Q9Y478+Q13131+Q9UGI9); experiment: AMP-dependent Kinase enzyme assay. An in vitro enzyme assay that detects ADP turnover that is directly proportional to AMPK activity. This uses naive AMPK that is activated during the assay with MK-8722; assay type: functional; details: 30 µM
[4] = molecular target: Sialic acid-binding Ig-like lectin 9 (Homo sapiens) (UniProt Q9Y336); experiment: Hs-Siglec9 ALPHAscreen SOP 20170721; details: 10 µM
Trypanosoma cruzi = experiment: Trypanosoma cruzi phosphomannomutase and mannose-1-phosphate guanylyltransferase assay; assay type: functional; details: 10 µM
[5] = molecular target: T2, Arginase-2, mitochondrial (Homo sapiens) (UniProt P78540); experiment: in vitro enzyme assay to detect the production of urea directly proportional to the activity of Arginase II; assay type: functional; details: 33.3 µM; note: in the data most compounds retested in dose-response had high values
T2 sequence (whole entry): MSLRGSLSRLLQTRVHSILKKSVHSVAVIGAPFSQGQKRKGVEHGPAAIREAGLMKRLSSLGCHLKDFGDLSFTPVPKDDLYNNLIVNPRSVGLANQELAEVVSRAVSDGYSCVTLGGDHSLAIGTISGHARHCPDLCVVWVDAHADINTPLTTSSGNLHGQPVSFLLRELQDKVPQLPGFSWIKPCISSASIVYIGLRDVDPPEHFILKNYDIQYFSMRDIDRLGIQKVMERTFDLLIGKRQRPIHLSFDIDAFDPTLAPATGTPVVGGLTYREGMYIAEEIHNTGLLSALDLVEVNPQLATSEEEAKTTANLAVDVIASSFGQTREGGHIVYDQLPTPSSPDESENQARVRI

[6] = molecular target: T3, Proteasome subunit beta (Trypanosoma cruzi) (UniProt O96673); experiment: Trypanosoma cruzi proteasome chymotrypsin-like activity (TcProtChymo) assay.; note: in the data most compounds retested in dose-response had high values; assay type: functional; details: 9.37 µM
T3 sequence (whole entry): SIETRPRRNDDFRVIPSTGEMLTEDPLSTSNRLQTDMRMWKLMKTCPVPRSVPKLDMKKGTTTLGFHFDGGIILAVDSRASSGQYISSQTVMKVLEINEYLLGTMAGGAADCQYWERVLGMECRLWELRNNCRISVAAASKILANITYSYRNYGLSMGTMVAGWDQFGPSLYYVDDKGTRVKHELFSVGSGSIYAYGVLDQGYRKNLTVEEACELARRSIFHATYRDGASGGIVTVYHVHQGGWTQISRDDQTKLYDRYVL

Homo sapiens = species on record: Homo sapiens; experiment: To identify inhibition of the IFN signalling (Jak-Stat) pathway via expression of an eGFP reporter gene under the control of an IFN-stimulated response element (ISRE) containing MxA promoter.; assay type: functional; details: 30 µM
[7] = molecular target: T4, Tyrosyl-tRNA synthetase, putative (Trypanosoma cruzi (strain CL Brener)) (UniProt Q4DSP6); experiment: Trypanosoma cruzi tyrosyl tRNA synthetase (TcYRS) _High Tyrosine SOP; assay type: functional; details: 30 µM; note: in the data most compounds retested in dose-response had high values
T4 sequence (whole entry): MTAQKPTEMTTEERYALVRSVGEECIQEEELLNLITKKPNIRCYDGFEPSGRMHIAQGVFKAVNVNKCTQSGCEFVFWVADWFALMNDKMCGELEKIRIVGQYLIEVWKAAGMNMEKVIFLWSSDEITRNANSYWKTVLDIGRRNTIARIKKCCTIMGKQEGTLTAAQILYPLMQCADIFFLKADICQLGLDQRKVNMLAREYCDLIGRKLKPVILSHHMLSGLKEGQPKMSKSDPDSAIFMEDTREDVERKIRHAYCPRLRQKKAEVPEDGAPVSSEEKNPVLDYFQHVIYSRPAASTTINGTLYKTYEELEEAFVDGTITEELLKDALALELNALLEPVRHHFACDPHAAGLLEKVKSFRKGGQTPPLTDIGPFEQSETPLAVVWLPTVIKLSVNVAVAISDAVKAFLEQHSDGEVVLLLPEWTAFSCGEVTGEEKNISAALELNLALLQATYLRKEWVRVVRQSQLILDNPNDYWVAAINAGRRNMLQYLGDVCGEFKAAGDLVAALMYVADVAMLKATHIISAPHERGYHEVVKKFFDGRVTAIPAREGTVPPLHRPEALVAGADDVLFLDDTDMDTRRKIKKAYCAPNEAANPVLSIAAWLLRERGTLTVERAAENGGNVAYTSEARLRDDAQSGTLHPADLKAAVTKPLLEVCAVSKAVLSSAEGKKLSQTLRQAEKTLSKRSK

[8] = molecular target: T4, Tyrosyl-tRNA synthetase, putative (Trypanosoma cruzi (strain CL Brener)); experiment: Trypanosoma cruzi tyrosyl tRNA synthetase (TcYRS) SOP; assay type: functional; details: 30 µM
[9] = molecular target: Chromo domain-containing protein 1 (Saccharomyces cerevisiae (strain ATCC 204508 / S288c) (Baker's yeast)) (UniProt P32657); experiment: ScCHD-1 Enzyme Inhibition Assay; assay type: functional; details: 30 µM; note: in the data most compounds retested in dose-response had high values
Sequence of Chromo domain-containing protein 1 (Saccharomyces cerevisiae (strain ATCC 204508 / S288c) (Baker's yeast)) (P32657 whole entry, the tested form may be a part): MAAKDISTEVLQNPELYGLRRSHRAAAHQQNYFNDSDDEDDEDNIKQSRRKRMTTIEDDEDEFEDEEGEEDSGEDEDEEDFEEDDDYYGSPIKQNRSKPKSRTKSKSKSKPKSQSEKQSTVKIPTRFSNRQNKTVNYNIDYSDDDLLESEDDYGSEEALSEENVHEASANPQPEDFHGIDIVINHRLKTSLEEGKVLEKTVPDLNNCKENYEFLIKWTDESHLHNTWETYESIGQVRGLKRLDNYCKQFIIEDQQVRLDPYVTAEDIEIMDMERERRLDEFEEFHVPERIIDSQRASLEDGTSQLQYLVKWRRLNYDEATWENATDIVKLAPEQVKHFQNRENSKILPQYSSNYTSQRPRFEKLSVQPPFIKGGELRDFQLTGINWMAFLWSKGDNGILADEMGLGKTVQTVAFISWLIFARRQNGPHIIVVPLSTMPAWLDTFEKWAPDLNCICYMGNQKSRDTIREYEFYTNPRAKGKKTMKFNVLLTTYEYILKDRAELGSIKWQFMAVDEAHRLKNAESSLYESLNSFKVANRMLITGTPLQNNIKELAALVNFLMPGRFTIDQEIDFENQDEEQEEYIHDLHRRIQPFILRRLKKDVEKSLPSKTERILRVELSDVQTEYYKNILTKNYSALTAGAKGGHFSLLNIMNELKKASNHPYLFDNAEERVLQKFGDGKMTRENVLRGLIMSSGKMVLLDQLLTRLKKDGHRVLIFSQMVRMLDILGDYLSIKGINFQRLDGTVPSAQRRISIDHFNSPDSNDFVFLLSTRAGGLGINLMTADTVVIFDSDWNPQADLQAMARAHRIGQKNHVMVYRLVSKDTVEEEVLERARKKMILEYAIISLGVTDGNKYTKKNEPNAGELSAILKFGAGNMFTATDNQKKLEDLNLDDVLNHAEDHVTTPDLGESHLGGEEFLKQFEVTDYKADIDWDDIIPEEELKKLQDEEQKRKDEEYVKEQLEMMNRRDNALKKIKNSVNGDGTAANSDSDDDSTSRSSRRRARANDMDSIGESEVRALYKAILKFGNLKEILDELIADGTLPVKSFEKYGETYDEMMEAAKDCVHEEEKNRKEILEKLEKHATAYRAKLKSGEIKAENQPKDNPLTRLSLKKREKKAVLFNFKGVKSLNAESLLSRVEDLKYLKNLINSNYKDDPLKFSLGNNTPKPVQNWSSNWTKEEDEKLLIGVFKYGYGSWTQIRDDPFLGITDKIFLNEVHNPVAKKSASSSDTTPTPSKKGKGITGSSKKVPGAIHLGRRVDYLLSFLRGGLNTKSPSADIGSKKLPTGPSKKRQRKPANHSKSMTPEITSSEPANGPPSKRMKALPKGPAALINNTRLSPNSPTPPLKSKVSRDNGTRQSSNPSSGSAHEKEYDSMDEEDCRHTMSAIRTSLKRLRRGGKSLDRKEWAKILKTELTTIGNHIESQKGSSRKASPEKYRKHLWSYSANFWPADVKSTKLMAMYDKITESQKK

Sequence of Protein translocase subunit SecA (Escherichia coli (strain K12)) (P10408 whole entry): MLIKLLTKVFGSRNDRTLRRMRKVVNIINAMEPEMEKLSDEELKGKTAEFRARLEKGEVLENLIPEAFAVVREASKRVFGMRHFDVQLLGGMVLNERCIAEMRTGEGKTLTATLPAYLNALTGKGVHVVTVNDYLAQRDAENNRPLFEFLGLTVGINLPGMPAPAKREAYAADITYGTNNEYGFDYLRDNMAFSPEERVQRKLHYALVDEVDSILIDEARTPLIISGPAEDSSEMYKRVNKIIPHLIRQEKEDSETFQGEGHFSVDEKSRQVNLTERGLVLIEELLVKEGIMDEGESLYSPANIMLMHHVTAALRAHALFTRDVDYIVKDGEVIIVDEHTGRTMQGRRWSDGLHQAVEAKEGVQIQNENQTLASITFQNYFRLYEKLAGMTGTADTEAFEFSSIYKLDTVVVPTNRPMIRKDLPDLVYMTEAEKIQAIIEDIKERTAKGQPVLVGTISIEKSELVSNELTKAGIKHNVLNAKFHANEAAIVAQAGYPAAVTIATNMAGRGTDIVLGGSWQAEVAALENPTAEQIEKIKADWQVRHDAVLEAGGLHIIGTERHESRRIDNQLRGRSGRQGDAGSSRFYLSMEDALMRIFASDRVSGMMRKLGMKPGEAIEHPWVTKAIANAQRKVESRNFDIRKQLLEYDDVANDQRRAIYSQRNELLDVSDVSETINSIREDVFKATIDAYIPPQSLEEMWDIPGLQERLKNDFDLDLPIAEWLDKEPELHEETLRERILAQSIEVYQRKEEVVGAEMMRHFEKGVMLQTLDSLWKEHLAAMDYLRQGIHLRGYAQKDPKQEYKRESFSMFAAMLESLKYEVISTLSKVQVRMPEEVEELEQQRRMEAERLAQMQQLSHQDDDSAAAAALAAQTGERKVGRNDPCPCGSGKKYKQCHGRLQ
Sequence of Sialic acid-binding Ig-like lectin 9 (Homo sapiens) (Q9Y336 whole entry): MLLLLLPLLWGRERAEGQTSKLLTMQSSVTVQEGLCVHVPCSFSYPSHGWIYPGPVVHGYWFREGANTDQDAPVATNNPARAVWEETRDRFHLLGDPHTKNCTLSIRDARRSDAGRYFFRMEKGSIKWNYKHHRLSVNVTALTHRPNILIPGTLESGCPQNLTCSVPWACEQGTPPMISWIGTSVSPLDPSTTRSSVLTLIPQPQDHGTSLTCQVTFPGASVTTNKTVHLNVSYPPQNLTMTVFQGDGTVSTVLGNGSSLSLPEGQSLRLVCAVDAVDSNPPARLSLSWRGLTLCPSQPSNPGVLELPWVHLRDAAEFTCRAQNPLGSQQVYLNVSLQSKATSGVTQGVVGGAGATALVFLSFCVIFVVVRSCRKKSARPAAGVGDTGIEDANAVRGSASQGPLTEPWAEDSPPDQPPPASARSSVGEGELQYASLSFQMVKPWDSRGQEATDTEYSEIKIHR

SMILES | Percent Effect [1] [%] | Percent Effect [2] [%] | Percent Effect [3] [%] | Percent Effect [4] [%] | Percent Effect (Trypanosoma cruzi) [%] | Percent Effect [5] [%] | Percent Effect [6] [%] | Percent Effect (Homo sapiens) [%] | Percent Effect [7] [%] | Percent Effect [8] [%] | Percent Effect [9] [%]
Cc1nc2ccccc2c(=O)n1CCC(=O)N1CCSCC1 | -6.49 | 13.2 | 14.1 | 6.54 | 3.19 | 0 | 6.85 | 4.99 | 6.37 | 17.1 | -13.3
O=C(c1cncc(Br)c1)N1CCC(O)(Cn2ccc3ccncc32)CC1 | 1.79 | 1.35 | 12.2 | -0.489 | -7.91 | 1.62 | 9.52 | 9.61 | 1.07 | 1.3 | -12.2
O=C(c1cccnc1)N1CCC2(CC1)CCN(c1ccsc1)C2=O | -4.05 | -2.6 | 1.54 | -7.82 | -1.28 | -4.52 | 12 | -7.6 | -5.29 | -6.41 | 0.0389
CCc1nccn1C1CCCN(C(=O)c2ccc3[nH]c(=O)[nH]c3c2)C1 (stereo unspecified) | -10.8 | 7.79 | -15.1 | 18.9 | 8.24 | 2.85 | 5.41 | 14.2 | 8.74 | 21.9 | -4.1
O=C(NCCOc1ccc(F)c(F)c1)NCc1cccc(CO)c1 | -2.53 | 2.7 | 1.53 | 4.96 | 1.16 | -2.38 | 15.2 | 19.7 | -0.529 | 7.32 | -4.04
Cn1cnnc1C1CCCN(C(=O)c2n[nH]c3ccccc23)C1 (stereo unspecified) | -3.18 | 18.2 | -8.06 | -14.8 | 5.19 | -3.16 | 13.8 | -1.86 | 8.57 | 32.9 | -21.5
COc1cc(C(=O)N2CCC(c3n[nH]c(C4CC4)n3)CC2)ccc1C | -4.66 | -1.27 | 6.11 | -3.19 | -1.33 | 2.37 | -0.686 | 8.43 | 1.04 | -2.53 | -30.5
O=C(c1cccc(F)c1)N1CCOC(c2nc(-c3ncccn3)no2)C1 (stereo unspecified) | -7.06 | 5.33 | 0.687 | -2.48 | -4.53 | -0.699 | 3.44 | 17.9 | 3.19 | 6.41 | -2.27
Cn1ccc(C(=O)N2CCC(Cc3cccc4cccnc34)C2)n1 (stereo unspecified) | -2.61 | 9.46 | 13.5 | 3.85 | -5.73 | -2.09 | 4.68 | 16.3 | 5.38 | 6.49 | 0.402
CN(C)CCn1c(=O)oc2ccc(NC(=O)c3cc(Cl)c[nH]3)cc21 | -3.23 | 2.67 | 0.098 | 6.1 | -3.41 | 4.17 | 13.6 | 10.7 | 19.1 | 21 | -7.97
CS(=O)(=O)N1CCC(C(=O)NC(Cc2ccsc2)c2nccs2)CC1 (stereo unspecified) | -5.37 | 9.46 | 6.1 | -1.37 | -3.36 | -1.16 | 2.65 | 12.9 | 0 | 11.7 | 2.8
